CSC inhib – cancer stem cell inhibition. actives 1.1% (n = 300,000). AID 2717. cancer stem cell-like cells viability, luminescence. inhibition, % at 7.5 µM; in the data active = inhibition above about 75%; inconclusive = no clear call, values can overlap the other calls; tested in HMLE shEcad cells
Beta cell apopt – beta cell apoptosis inhibition. AID 435005. INS-1E cytokine-induced death, ATP luminescence, 48 h; percent of positive-control rescue, neutral wells zero. actives 0.8% (n = 300,000). protection from apoptosis, % (no concentration beside the values);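 active = Every replicate reaches about 75%, or at least half do and their mean reaches it too, limit read from the data; inconclusive = At least half of replicates reach the limit but their mean does not; inactive = Under half of replicates reach the limit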;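 note: higher means more ATP so stronger rescue from cytokine killing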
Gli-Sufu antag – blocks Gli-Sufu signaling in a luciferase reporter; actives 0.74% (n = 340,000); Sufu-KO-LIGHT fibroblasts, Gli luciferase reporter luminescence; inhibition, % at 5 µM; AID 588413;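 active = inhibition above about 55%, limit read from the data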
Mdm2-MdmX inh – inhibitors of human Mdm2/MdmX interaction | O15151+Q00987 | SaOS-2 split-luciferase Mdm2/MdmX complementation, luminescence | inhibition, % at 8 µM | actives 3% (n = 330,000);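 active = inhibition of at least 50% at 8 µM in the primary screen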
NR3A LBD binder – NR3A (human) ligand-binding domain modulation; NR3A LBD differential scanning fluorimetry, Tm shift; 0% = protein alone, 100% = glycine-bound protein; Tm shift relative to glycine control, % at 25 µM; actives 2.5% (n = 340,000); AID 1259313;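 active = melting temperature shift of at least 10% of the positive control shift, at one fixed dose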
MPTP block – inhibitors of mitochondrial permeability transition pore; isolated mouse mitochondria, Ca2+ swelling absorbance, 30 min; inhibition, % at 10 µM; actives 1.4% (n = 360,000);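 active = inhibition of 50% or more, scaled per plate between neutral and stimulator controls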
Mdm2-MdmX conf – human Mdm2/MdmX binding inhibition, confirmed | luminescent assay | shares compounds with Mdm2-MdmX inh | actives 55% (n = 10,000) | inhibition, % at 8 µM; in the data active = inhibition above about 40%
FLuc counter – counter-screen for Mdm2/MdmX inhibitors: full-length luciferase; inhibition, % at 8 µM; actives 77% (n = 6,200); AID 504607; shares compounds with Mdm2-MdmX inh; SaOS-2 full-length luciferase counterscreen, luminescence;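 active = mean inhibition at 8 µM reaching about 37%, which flags the compound as non-specific, limit read from the data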;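 note: p53-null SaOS-2 cells with luciferase driven by a doxycycline-inducible promoter; compound on cells about two nights before reading with doxycycline added after day one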
Large screens that a line does not name were inactive (follow-up assays come after a bar, where shown). A selection: hits, their analogues and other compounds. The true share with any hit is near 6.6%.

Clc1ccc(-c2csc(=Nc3cccnc3)n2CCCn2ccnc2)cc1Cl	Mdm2-MdmX inh 66 | Mdm2-MdmX conf inactive | FLuc counter 55
Cc1ccnc(NC(=O)CSc2cc(=O)n(C)c3ccccc23)c1	CSC inhib inconclusive, Mdm2-MdmX inh 83 | Mdm2-MdmX conf 76 | FLuc counter 127
CC(=O)c1ccc(N2CCN(C(=O)CNC(=O)c3ccc(Br)o3)CC2)cc1	none (no result: CSC inhib, Beta cell apopt, Gli-Sufu antag, Mdm2-MdmX inh, NR3A LBD binder)
COc1ccc(NCC(=O)n2c(C)c(C)c3ccccc32)cc1	none
CC(C)N(C(=O)Cn1cc(S(=O)(=O)CC(=O)Nc2ccccc2)c2ccccc21)C(C)C	none
CCCCC(=O)Nc1ccc(C(=O)NNC(=O)c2ccc(C)c(Br)c2)cc1	Mdm2-MdmX inh 65.1 (no result: CSC inhib) | Mdm2-MdmX conf inactive | FLuc counter 43.4
COC(=O)C1(C(=O)OC)c2ncccc2N(S(=O)(=O)c2ccc(C)cc2)C1CC(=O)c1ccccc1 (centres undefined)	none (no result: CSC inhib, Beta cell apopt, Gli-Sufu antag, Mdm2-MdmX inh, NR3A LBD binder)
Cc1c(Cl)cnc(NC(=O)COC(=O)c2ccncc2)c1Cl	none (no result: CSC inhib)
O=C(c1cccc(S(=O)(=O)NCc2ccccc2)c1)N1CCN(c2ccccc2Cl)CC1	none (no result: CSC inhib, Beta cell apopt, Mdm2-MdmX inh)
Cc1ccc(S(=O)(=O)N2CCCCC2CCNC(=O)C(=O)NCCc2ccco2)cc1 (centres undefined)	none
COc1ccc(S(=O)(=O)NCc2ccccn2)cc1OC	none
Cc1ccc2c(cnn2C(=O)CCCC(=O)NC(C)c2ccccc2)c1 (centres undefined)	none
CCC1(c2ccccc2)ON(c2c(Br)cccc2Br)C1=O (centres undefined)	Mdm2-MdmX inh 92.9 | Mdm2-MdmX conf 91.5 | FLuc counter 46.6
COc1cc(OC)c2c(-c3cccc(-c4ccc(CO)cc4)c3)cc(=O)oc2c1	Gli-Sufu antag 70, Mdm2-MdmX inh 74 (no result: CSC inhib, Beta cell apopt) | Mdm2-MdmX conf 63 | FLuc counter 62
COC(=O)c1ccccc1NC(=S)N(Cc1ccc2c(c1)OCO2)Cc1cc2cc(OC)ccc2[nH]c1=O	none
COc1cc(/C=C/c2ccc3cccc(O)c3n2)cc(Br)c1OC	Mdm2-MdmX inh 93 | Mdm2-MdmX conf inactive
CCCOc1cccc(NC(=O)c2c(-c3ccccc3)noc2C)c1	none
CCn1c(=O)c(CCC(=O)N2CCN(c3ccccn3)CC2)c(C)c2c(C)nn(-c3cccc(C)c3)c21	Mdm2-MdmX inh 53 | Mdm2-MdmX conf inactive
COc1ccccc1-n1cc([C@@H]2C[C@H]3CN(c4ccccc4)C(=O)[C@]34CCCN24)cn1	Mdm2-MdmX inh 76.6 | Mdm2-MdmX conf inactive
CCOC(=O)C1=NN(C(C)=O)C2(CC(=O)N(c3ccc(C)c(C)c3)C2=O)C1 (centres undefined)	none (no result: CSC inhib)
CC(Nc1nc(-c2ccc(Cl)cc2)cs1)c1nc2cc(Cl)c(N3CCCCC3)cc2n1CCOCCO (centres undefined)	CSC inhib inconclusive, Mdm2-MdmX inh 51 | Mdm2-MdmX conf inactive
O=C(CS(=O)c1ccc(C(F)(F)F)cc1[N+](=O)[O-])Oc1ccccc1 (centres undefined)	CSC inhib 77, Mdm2-MdmX inh 52 | Mdm2-MdmX conf inactive
CC(C)(C)c1cc(NCCCn2ccnc2)n2ncc(-c3ccc(Cl)cc3)c2n1	CSC inhib 112, Mdm2-MdmX inh 74, NR3A LBD binder 20 | Mdm2-MdmX conf 43 | FLuc counter inactive
NC(=O)N=Nc1c(O)[nH]c2ccc([N+](=O)[O-])cc12	none (no result: CSC inhib)
COc1ccc(C2Nc3ccc4ccccc4c3-c3c2c(=O)oc2ccccc32)cc1 (centres undefined)	Mdm2-MdmX inh 79 (no result: Gli-Sufu antag, NR3A LBD binder) | Mdm2-MdmX conf inactive
O=C1[C@@H](Oc2ccccc2)[C@@H](c2ccncc2)N1c1ccccc1	Mdm2-MdmX inh 53 (no result: CSC inhib, Beta cell apopt) | Mdm2-MdmX conf 48 | FLuc counter 48
Cc1ccc(-n2nnnc2-c2ccccc2)cc1	none
CCOc1ccccc1OCCC(=O)N1CCN(S(=O)(=O)c2ccccc2[N+](=O)[O-])CC1	Mdm2-MdmX inh 62 (no result: CSC inhib) | Mdm2-MdmX conf inactive
O=C(c1ccco1)N1CCN(c2ncnc3scc(-c4ccc(Cl)cc4)c23)CC1	none (no result: CSC inhib, Beta cell apopt, Gli-Sufu antag, Mdm2-MdmX inh, NR3A LBD binder)
O=C(COC(=O)c1n[nH]c2ccccc12)NC(=O)NC1CCCC1	none
COC(=O)Cn1c(=N)n(CCN2CCCCC2)c2ccccc21	none
Cn1c(/C=C/c2cccc([N+](=O)[O-])c2)nc2ccccc2c1=O	none
O=C1CCCCC1Sc1nnc(-c2ccc3c(c2)OCO3)o1 (centres undefined)	Mdm2-MdmX inh 73 | Mdm2-MdmX conf 69 | FLuc counter 90

High-throughput results deposited in PubChem by several laboratories.
